Tested on: EPHA8
Conditions: concentration: 1 μM, replicates: in singlicate; n = 1
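Note: KINOMEscan kinase panel screen.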

Row | SMILES | %Inh
1 | Nc1ncc(-c2ccc3nccc(-c4ccncc4)c3c2)cc1S(=O)(=O)N1CCCCC1 [GSK1693850] | 8%
2 | COc1cccc(CC(=O)N2CCc3cc(-c4cn(C)c5ncnc(N)c45)ccc32)c1 [GSK2608899] | 11%
3 | CC(C)NCC(Cc1ccccc1)NC(=O)c1cc(Br)c(-c2ccnc3[nH]ccc23)s1.Cl.Cl (stereo not drawn) [GSK1383281] | 0%
4 | Nc1ncc(-c2cn[nH]c2)c2scc(-c3ccc4c(c3)CCN4C(=O)Cc3ccccc3)c12 [GSK2593067] | 14%
5 | Cc1cccc(Nc2nc(NCCN)ncc2C(N)=O)c1 [GSK1292139] | 58%
6 | CC(C)c1nc(-c2cccc(NS(=O)(=O)c3c(F)cccc3F)c2)c(-c2ccnc(Nc3ccc(N4CCOCC4)nc3)n2)s1.Cl [GSK1723980] | 93%
7 | Cc1ccc(-c2ccc3occ(-c4ccc(S(C)=O)cc4)c3c2)nn1 (stereo not drawn) | 0%
8 | COc1ccc(C2=C(Nc3cccc(O)c3)C(=O)NC2=O)cc1 [SB-390766] | 11%
9 | COc1ccc(NC(=O)c2ccoc2)cc1-c1ccc(C(=O)NCC2CC2)cc1 [GW810437] | 1%
10 | Cc1nn2c(=O)cc(N3CCO[C@H](C)C3)nc2n1Cc1cccc(Cl)c1Cl [GSK2373693] | 2%
11 | Cl.O=C(Nc1ccc(Oc2ccc3[nH]c(NC(=O)c4ccco4)nc3c2)cc1)Nc1cc(C(F)(F)F)ccc1F [GW683134] | 99.5%
12 | O=C(O)C(F)(F)F.O=c1[nH]ccc2nc(N[C@@H]3CCNC3)nc(Nc3ccc4c(c3)S(=O)(=O)CC4)c12 [GSK2181306] | 24%
13 | O=C(Nc1n[nH]c2cc(-c3cccs3)ccc12)C1CC1 [SB-731284] | 0%
14 | CNc1nccc(-c2ccc3c(N)n[nH]c3c2)n1 [GSK2206003] | 18%
15 | COc1cccc(NC(=O)NCCNc2ccnc(Nc3ccc(F)cc3)n2)c1 [GSK1379879] | 2%
16 | CN(c1ccc2c(c1)nc(NCc1ccccc1)n2C)c1ccnc(Nc2ccc(CS(C)(=O)=O)cc2)n1.Cl [GW811603] | 47%
17 | Cc1ccc(O)cc1Nc1ccnc2cc(-c3ccc(CN4CCCCC4)o3)ccc12 [GW557777] | 99.7%

Row | SMILES | %Inh
18 | Cc1cccc(Nc2nc(N[C@H]3CCCC[C@H]3N)ncc2C(N)=O)c1.Cl [GSK986310] | 9%
19 | c1ccc(Oc2ccc(Nc3ccnc4cc(-c5ccc(CN6CCCCC6)o5)ccc34)cc2)nc1 [GW567143] | 12%
20 | CC(C)c1nc(-c2ccc(F)c(NS(=O)(=O)c3c(F)cccc3F)c2)c(-c2ccnc(Nc3ccc(N4CCOCC4)nc3)n2)s1 [GSK1804250] | 70%
21 | CCNc1nccc(-c2c(-c3ccc(F)cc3)ncn2C2CCN(C)CC2)n1 | 0%
22 | Fc1cc(Cl)ccc1Nc1ccnc2cc(-c3ccc(CN4CCSCC4)o3)ccc12 [GW560106] | 72%
23 | NCCC(NC(=O)c1cc(Br)c(-c2ccnc3[nH]ccc23)s1)c1ccccc1.O=C(O)C(F)(F)F.O=C(O)C(F)(F)F (stereo not drawn) [GSK1307810] | 11%
24 | Cc1ccc(NC(=O)c2ccc(Cl)c(Cl)c2)cc1-c1ccc(C(=O)Nc2ccncc2)cc1 [GSK1398460] | 35%
25 | O=C(O)C(F)(F)F.O=c1[nH]ccc2nc(N[C@@H]3CCNC3)nc(Nc3cc(Cl)cc(Cl)c3)c12 [GSK2188764] | 5%
26 | Nc1ncnc2scc(-c3ccc(NC(=O)Cc4cc(F)ccc4F)cc3)c12.O=C(O)C(F)(F)F [SB-731254-M] | 0%
27 | Cc1ccc(NC(=O)c2ccnc(N3CCCCC3)c2)cc1-c1ccc(C(=O)NCC2CC2)cc1 [GW775610] | 0%
28 | Fc1cc(Cl)ccc1Nc1ccnc2cc(-c3ccc(CN4CCOCC4)o3)ccc12 [GW560109] | 90.2%
29 | CS(=O)(=O)c1cccc(CNc2nc(Nc3ccc4c(c3)CCC(=O)N4)ncc2C(F)(F)F)c1 | 0%
30 | Cc1cc(-c2c(-c3ccc(F)cc3)ncn2CCCN2CCOCC2)nc(N)n1 [SB-222517] | 0%
31 | CN1CCN(Cc2ccc(NC(=O)Nc3ccc(N(C)c4ccnc(Nc5ccc(CS(C)(=O)=O)cc5)n4)cc3)cc2)CC1.Cl [GW827654] | 77%
32 | COc1cccc(C2=C(Nc3cccc(O)c3)C(=O)NC2=O)c1 [SB-390771] | 18%
33 | O=C(Nc1n[nH]c2nc(-c3cccc(O)c3)ccc12)C1CC1 [SB-711805] | 30%
